Measurements from ChEMBL document CHEMBL4513216, “Probing the Open Global Health Chemical Diversity Library for Multistage-Active Starting Points for Next-Generation Antimalarials” (ACS Infect Dis, 2020).
Screen size: about 69,000 compounds; about 8,600 (12%) showed an effect of 50% or more. Only a selection was taken, and strong results are over-represented in it overall.

Test system: Plasmodium berghei
Experiment: Screen against P. berghei liver stage (PbLuc), transformed with Luciferase, at 10uM
Format: functional, HepG2
Details: tested at 10 uM

Q: CCCc1nc(Nc2cccc(C(N)=O)c2)c2c(n1)c(C)nn2CC was tested. Which INHIBITION did it give?
A: Its INHIBITION is -28.15%.

Q: For CCc1nc(C2CCCN2CC(=O)Nc2cc(C)on2)no1 (stereo unspecified), which INHIBITION is on record?
A: Its INHIBITION is 22.3%.

Q: For CC(NC(=O)N1CCCN(CC(F)F)CC1)c1ccco1 (stereo unspecified), which INHIBITION is on record?
A: Its INHIBITION is 62.3%.

Q: With COc1cccc2c1OCC(C(=O)NCCc1nc3c(s1)CCC3)C2 (stereo unspecified) as the compound, how does the INHIBITION read?
A: Its INHIBITION is 40.6%.

Q: For Cc1ccc(-c2cc(CNC(=O)N3CCC(N(C)C)CC3)on2)cc1, which INHIBITION is on record?
A: The INHIBITION was 17.4%.

Q: For O=C([C@@H]1C[C@@H]2CCN(Cc3ccc4c(c3)OCO4)C[C@@H]2O1)N1CCCC1, which INHIBITION is on record?
A: Its INHIBITION is 33.4%.

Q: For O=C(Cc1cccs1)NC1CCN(c2cccc(F)c2)CC1, which INHIBITION is on record?
A: The INHIBITION was 4.71%.

Q: Which INHIBITION does the source give for C1CC(c2nnc(CN3CCCC3c3noc(C4CC4)n3)o2)C1 (stereo unspecified) here?
A: Its INHIBITION is -7.13%.

Q: c1cncc(C2COC3(CCN(Cc4nccs4)CC3)C2)c1 (stereo unspecified) was tested. Which INHIBITION did it give?
A: Its INHIBITION is 36.2%.

Q: Which INHIBITION does the source give for Cc1ccc2c(c1)C(NC(=O)N(C)C)CC21CCN(CC2CC2)CC1 (stereo unspecified) here?
A: Its INHIBITION is 22.4%.

Q: Which INHIBITION does the source give for COc1ccc(C(=O)N2CC(=O)N(Cc3cccs3)CC(O)C2)cc1 (stereo unspecified) here?
A: The INHIBITION was 27.5%.

Q: How did the INHIBITION turn out when COc1ccc(Oc2nccnc2C2CCN(C(C)=O)CC2)cc1 was run?
A: The INHIBITION was 58.1%.

Q: For Cc1cccc(C2(CNC(C)c3nnc(C)o3)CCCC2)c1 (stereo unspecified), which INHIBITION is on record?
A: The INHIBITION was -10.2%.

Q: Which INHIBITION does the source give for CNC(=O)c1cccnc1N1CCN(Cc2ccccc2)C(CCO)C1 (stereo unspecified) here?
A: The INHIBITION was 3.17%.

Q: Which INHIBITION does the source give for Cc1ccc(CNC(=O)c2ccc(=O)n(C)n2)c(OC2CCCC2)c1 here?
A: Its INHIBITION is 5.91%.

Q: For CCN(Cc1cnn(C)c1)C[C@H]1CC[C@@H](Cc2cccc(C#N)c2)O1, which INHIBITION is on record?
A: The INHIBITION was -15.7%.

Q: Which INHIBITION does the source give for CN1CCC2(CC1)CN(C(=O)c1cnccn1)Cc1ccccc12 here?
A: The INHIBITION was 18.3%.

Q: How did the INHIBITION turn out when Cn1ccc(CN2CCC3(CC2)CC(Nc2ccccn2)CO3)n1 (stereo unspecified) was run?
A: Its INHIBITION is 37.9%.

Q: With O=C(c1ccsc1)N1CC[C@H]2C[C@@H](c3nnc(C4CC4)o3)O[C@@H]2C1 as the compound, how does the INHIBITION read?
A: The INHIBITION was -1.64%.

Q: With CC(=O)N1CCC(NC(=O)N(C)Cc2c(C)noc2C)CC1 as the compound, how does the INHIBITION read?
A: The INHIBITION was -35.61%.

Q: How did the INHIBITION turn out when CC(O)c1cccc(N2CCC3(CC2)Nc2ccccc2NC3=O)n1 (stereo unspecified) was run?
A: Its INHIBITION is 0.705%.

Q: For c1coc(CN2CCCn3c(nnc3Cn3cccn3)C2)c1, which INHIBITION is on record?
A: Its INHIBITION is 4.68%.

Q: For Cc1ccc(CN(CCCn2ccnc2)Cc2c(F)cccc2F)s1, which INHIBITION is on record?
A: The INHIBITION was 94.1%.

Q: For CCN(CC)c1ncnc2c1CCN(CC1CCOCC1)CC2, which INHIBITION is on record?
A: Its INHIBITION is 41.6%.

Q: With Cc1cc(C(=O)Nc2ccc3c(ccn3CCN3CCOCC3)c2)on1 as the compound, how does the INHIBITION read?
A: Its INHIBITION is 12.8%.

Q: With O=C1OCCN1CC(=O)N1C[C@@H]2CC[C@H]1CN(C(=O)c1ccccn1)C2 as the compound, how does the INHIBITION read?
A: The INHIBITION was 44.8%.

Q: Which INHIBITION does the source give for Cc1cccc(C(C)(C)NC(=O)CS(=O)(=O)CC(C)C)c1 here?
A: The INHIBITION was 64.5%.

Q: How did the INHIBITION turn out when O=C(C1CCCO1)N1CCC(O)(Cn2ccc3ccncc32)CC1 (stereo unspecified) was run?
A: Its INHIBITION is -45.4%.

Q: Which INHIBITION does the source give for COCCNc1nc(-c2ccc(S(=O)(=O)N3CCCCCC3)cc2)cs1 here?
A: The INHIBITION was 62.8%.

Q: CC1CN(Cc2nnsc2Cl)CCN1c1nccs1 (stereo unspecified) was tested. Which INHIBITION did it give?
A: The INHIBITION was 20.2%.

Q: How did the INHIBITION turn out when O=c1c2cn[nH]c2nc(SCCN2CCOCC2)n1-c1ccccc1 was run?
A: The INHIBITION was 21.5%.

Q: With COc1ccc(-c2noc(CN3CC(n4cc(C)cn4)C3)n2)cc1 as the compound, how does the INHIBITION read?
A: Its INHIBITION is 89.5%.

Q: For CC(C)=CCN1C[C@@H]2CC[C@H]1CN(C(=O)CCc1nnc(C)[nH]1)C2, which INHIBITION is on record?
A: Its INHIBITION is 41.2%.

Q: Which INHIBITION does the source give for Cn1c(NCC(O)c2ccc(F)cc2)c(C#N)c(=O)n(C)c1=O (stereo unspecified) here?
A: Its INHIBITION is -60.8%.

Q: Which INHIBITION does the source give for Fc1ccccc1C1(CNC2CCOC3(CCOCC3)C2)CCCC1 (stereo unspecified) here?
A: Its INHIBITION is 14.4%.

Q: For OC(CN(Cc1ccccc1)Cc1ccon1)c1ccco1 (stereo unspecified), which INHIBITION is on record?
A: Its INHIBITION is -21%.

Q: For Cc1cc(CCC(=O)NCc2nccn2C)ccc1Br, which INHIBITION is on record?
A: The INHIBITION was 46.1%.

Q: How did the INHIBITION turn out when O=C(Cc1ccccn1)N1C[C@H]2CC[C@@H](C1)N(Cc1ccccc1)C2=O was run?
A: Its INHIBITION is -4.86%.

Q: With CN1CCN(C(=O)[C@@H]2CN(C)C[C@]23COc2ccc(F)cc2C3=O)CC1 as the compound, how does the INHIBITION read?
A: Its INHIBITION is 24.2%.

Q: With CC(=O)c1ccc(N2CCCC(CO)(Cc3ccccc3C)C2)nc1 (stereo unspecified) as the compound, how does the INHIBITION read?
A: The INHIBITION was 75.6%.

Q: How did the INHIBITION turn out when CCn1ccnc1CN1CCOC(Cn2cccn2)C1 (stereo unspecified) was run?
A: The INHIBITION was 37.9%.

Q: How did the INHIBITION turn out when Fc1cnc(N2CCOCC3(CCCN(c4nncs4)C3)C2)nc1 (stereo unspecified) was run?
A: Its INHIBITION is 41.5%.

Q: With Cc1ccc(N2CCCN(C(=O)CCc3ccsc3)CC2)nn1 as the compound, how does the INHIBITION read?
A: Its INHIBITION is 1.04%.

Q: How did the INHIBITION turn out when CN(C)[C@H]1C[C@@H](Cc2cc(CO)on2)C1(C)C was run?
A: The INHIBITION was -17.1%.

Q: COc1c(Br)cccc1CCNC(=O)c1ncoc1C was tested. Which INHIBITION did it give?
A: The INHIBITION was -53.1%.

Q: CN(C)c1nc2c(c(NCc3nnc4n3CCCCC4)n1)CCNC2 was tested. Which INHIBITION did it give?
A: The INHIBITION was 5.78%.

Q: With c1cncc(COCC2CC[C@H]3[C@H](CCN3CC3CCOCC3)O2)c1 (stereo partly specified) as the compound, how does the INHIBITION read?
A: The INHIBITION was 78.8%.

Q: How did the INHIBITION turn out when Fc1ccc(-c2nc(CNC3CCc4ncnn4C3)cs2)cc1 (stereo unspecified) was run?
A: Its INHIBITION is 48.8%.

Q: For Cn1cnnc1C1CCCN(C(=O)c2cc3ccccc3[nH]2)C1 (stereo unspecified), which INHIBITION is on record?
A: Its INHIBITION is -8.11%.

Q: For O=C1CCC2(CCN(S(=O)(=O)c3ccccc3)CC2)N1CC1CC1, which INHIBITION is on record?
A: The INHIBITION was -51.6%.

Q: How did the INHIBITION turn out when CCC(=O)N1CCC(c2nc(C)c3c(n2)N(C)CCC3)CC1 was run?
A: Its INHIBITION is 34.1%.

Q: N#Cc1ccccc1C(=O)N1C[C@@H]2CC[C@H]1CN(c1ncccn1)C2 was tested. Which INHIBITION did it give?
A: Its INHIBITION is 12.9%.

Q: With CNC(=O)N1Cc2cc(F)ccc2C2(CCN(C)CC2)C1 as the compound, how does the INHIBITION read?
A: The INHIBITION was 21.6%.

Q: Which INHIBITION does the source give for Cc1nn(C)c(C)c1C1CCCN1C(=O)CCCc1ccccn1 (stereo unspecified) here?
A: Its INHIBITION is 23.4%.

Q: c1ccc(NCCn2cc(C3CCCNC3)nn2)cc1 (stereo unspecified) was tested. Which INHIBITION did it give?
A: Its INHIBITION is 56.6%.

Q: For COc1cc(NCCCSc2nnc(C)s2)ncn1, which INHIBITION is on record?
A: The INHIBITION was 42.1%.

Q: Which INHIBITION does the source give for CSCCC(=O)N1C[C@@H](C)[C@](O)(C(C)C)C1 here?
A: The INHIBITION was 22.5%.

Q: Cc1noc(C(C)C)c1C(=O)NCC(c1cccs1)N(C)C (stereo unspecified) was tested. Which INHIBITION did it give?
A: Its INHIBITION is 2.3%.

Q: How did the INHIBITION turn out when NC(=O)C1CCCN(c2ccc(CNC(=O)c3csnn3)cc2)C1 (stereo unspecified) was run?
A: Its INHIBITION is 44.1%.

Q: CCC(C(=O)NCc1csc(N2CCOCC2)n1)n1cccn1 (stereo unspecified) was tested. Which INHIBITION did it give?
A: Its INHIBITION is 57.5%.

Q: For COc1ccc(-n2cc(CNC(=O)c3ccccn3)nn2)cc1, which INHIBITION is on record?
A: Its INHIBITION is -15.9%.

Q: With C[C@H](O)CNc1cc(-c2ccccc2)ncn1 as the compound, how does the INHIBITION read?
A: The INHIBITION was 26.3%.

Q: Which INHIBITION does the source give for CS(=O)(=O)N1CC[C@]2(O)CCN(c3cc(C#N)ccn3)C[C@@H]2C1 here?
A: The INHIBITION was 52.2%.

Q: With Cc1cc(C)n(CC2CCCCN2CCC(=O)Nc2cc(C)on2)n1 (stereo unspecified) as the compound, how does the INHIBITION read?
A: The INHIBITION was 12.7%.

Q: For CS(=O)(=O)c1ccc(CN2C[C@@H]3CC[C@H]2CN(c2ncccn2)C3)cc1, which INHIBITION is on record?
A: The INHIBITION was 74.1%.

Q: How did the INHIBITION turn out when CN(C(=O)c1cc(F)ccc1F)[C@@H]1CC[C@@H](O)[C@@H]1O was run?
A: The INHIBITION was 2.55%.

Q: For NC(=O)CN(Cc1ncc(-c2ccccc2)o1)C1CCCC1, which INHIBITION is on record?
A: Its INHIBITION is -32%.

Q: COCCN1C(=O)CCC12CCC(NC(=O)c1cnccn1)CC2 (stereo unspecified) was tested. Which INHIBITION did it give?
A: The INHIBITION was -14.7%.

Q: Cc1cnn(C2CN(c3ccccc3S(=O)(=O)C(F)(F)F)C2)c1 was tested. Which INHIBITION did it give?
A: Its INHIBITION is 89.4%.

Q: CCc1n[nH]c(C2CN(C(=O)CCCn3cccn3)CCO2)n1 (stereo unspecified) was tested. Which INHIBITION did it give?
A: Its INHIBITION is 56.1%.

Q: Cc1csc2c(C3CCCN(C(=O)CCCn4cncn4)C3)nc(C)n12 (stereo unspecified) was tested. Which INHIBITION did it give?
A: Its INHIBITION is -1.16%.

Q: With Cc1ccc(CNC(=O)c2nn(C)c3c2CS(=O)(=O)CC3)o1 as the compound, how does the INHIBITION read?
A: The INHIBITION was 30.8%.

Q: Which INHIBITION does the source give for O=C1CCC2(CCC(NC(=O)NCc3cccnc3)CC2)N1 (stereo unspecified) here?
A: The INHIBITION was 35.8%.

Q: With O=C(C1CC1)N1CCCN(c2ncnc3c2CCNCC3)CC1 as the compound, how does the INHIBITION read?
A: The INHIBITION was -20.6%.

Q: Which INHIBITION does the source give for Cc1nn(C)c(C)c1C1CCCN1C(=O)c1ccc(C(N)=O)cn1 (stereo unspecified) here?
A: Its INHIBITION is 9.555%.

Q: How did the INHIBITION turn out when O=C(c1cccnc1N1CCOC(c2ccc(F)cc2)C1)N1CCCC1 (stereo unspecified) was run?
A: Its INHIBITION is 45.1%.
